We go through 7 compounds from PubChem BioAssay (Tox21).

Values joined by “and” are separate entries in the source; they are usually repeats but may differ in a detail not shown here. Equal values may be shown once. Inconclusive results are not listed. Where a structure was tested more than once in an assay, its records may differ in their call. Active and inactive are the calls of the source. Unless noted, calls come from the whole dose curve; as a rule, active = well fitted curve in the direction sought with a large enough effect in the repeat runs; inconclusive = weak or mixed curves; inactive = no such curve, though single readings can be large; an effect the other way counts as inactive or inconclusive.

In test [1] the target is Luciferin 4-monooxygenase (Photinus pyralis) (UniProt P08659). The test is described as follows: qHTS assay to identify small molecule inhibitors of firefly luciferase (AID 1224835). Note: nearly all actives have a fitted effect of over 25% in size. Note: potency is the fitted concentration of half-maximal effect. A digest of the protocol:
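Quantitative HTS format; KM concentrations of both substrates. Purified P. pyralis FLuc activity quantified from luminescence images.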
(In general: Quantitative high-throughput screening tests each substance at several concentrations.)

The nature of test [2]: qHTS assay to identify small molecule agonists of the constitutive androstane receptor (CAR) signaling pathway - cell viability counter screen (AID 1224836). Note: nearly all actives have a fitted effect of over 45% in size. The method in brief:
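HepG2-CYP2B6-hCAR, 2500 cells/well, 4 h pre-incubation; cpd 15 conc + PK11195 0.75 uM final; 23 h, 37 C/5% CO2; CellTiter-Fluor, fluorescence.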

Test [3] is described as follows: qHTS assay to identify small molecule antagonists of the constitutive androstane receptor (CAR) signaling pathway - cell viability counter screen (AID 1224837). Note: nearly all actives have a fitted effect of over 45% in size. A digest of the protocol: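 Using CellTiter-Fluor, viability is scored in HepG2 cells stably carrying hCAR and a 2.2kb CYP2B6 reporter after 23 hr compound exposure across 15 concentrations, with CITCO present at 50 nM.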

Test [4] concerns the target Nuclear receptor subfamily 1 group I member 3 (Homo sapiens) (UniProt Q14994). The test is described as follows: qHTS assay to identify small molecule antagonists of the constitutive androstane receptor (CAR) signaling pathway (AID 1224838).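 Note: HepG2 cells stably expressing hCAR with CYP2B6 luciferase reporter stimulated by CITCO; nearly all actives have a fitted effect of over 40% in size.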 Note: potency is the fitted concentration of half-maximal effect. A digest of the protocol: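 Reporter luminescence was quantified after 24 h exposure of hCAR/CYP2B6-2.2kb double-stable HepG2 cells to compounds at 15 concentrations in the presence of 50 nM CITCO final.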

For test [5] the target is unchanged. Description: qHTS assay to identify small molecule agonists of the constitutive androstane receptor (CAR) signaling pathway (AID 1224839). Note: nearly all actives have a fitted effect of over 15% in size. A digest of the protocol: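 HepG2-CYP2B6-hCAR cells, 2500/well, 4 h pre-incubation; compounds 15 conc.; PK11195 0.75 uM final; 24 h, 37 C/5% CO2; ONE-Glo luciferase read.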
A short description of test [6]: qHTS assay to identify small molecule antagonists of the estrogen related receptor signaling pathway with the pleiotropic PPARgamma coactivator (PGC) from Tox21 10K library - cell viability counter screen (AID 1224840; active = well fitted cell-killing curve with a large enough effect in the repeat runs, not every such curve was filed as active; note: nearly all actives have a fitted effect of over 40% in size). A digest of the protocol:
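Here the PGC/ERR cells serve as a cytotoxicity control: they are exposed to compounds for 17.5 hours at 37 C, and live-cell signal is quantified using CellTiter-Fluor fluorescence.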

Test [7] has as its target Thyrotropin receptor (Homo sapiens) (UniProt P16473). The test is described as follows: qHTS assay to identify small molecule agonists of the thyroid stimulating hormone receptor (TSHR) signaling pathway (AID 1224843; calls by dose curve; note: nearly all actives have a fitted effect of over 45% in size; note: potency is the fitted concentration of half-maximal effect). The method in brief: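 TSHR-expressing HEK293 cells (800 per well) were exposed to compounds for 30 min at room temperature. cAMP was then detected by HTRF competition with cAMP-d2 and anti-cAMP cryptate, read after 1 h at room temperature. Fifteen concentrations, triplicate.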

Test [8] can be described thus: qHTS assay to identify small molecule agonists of the hypoxia (HIF-1) signaling pathway - cell viability counter screen (AID 1224844; calls by dose curve; note: nearly all actives have a fitted effect of over 50% in size; note: potency is the fitted concentration of half-maximal effect). The method in brief:
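Multiplexed with the HRE beta-lactamase assay, this viability read used CellTiter-Glo luminescence (30 min, RT) on HRE-bla ME-180 cells treated 17 hrs with compounds in 0.5% dialyzed FBS medium.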

Test [9] is described as follows: qHTS assay to identify small molecule agonists of H2AX (AID 1224845; active = well fitted activation curve with a large enough effect in the signal ratio in the repeat runs, not every such curve was filed as active; the % refers to the signal ratio). A digest of the protocol:
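Wild-type CHO-K1 cells plated overnight, then exposed 3 hr at 37C to compounds at 15 concentrations (0.76% DMSO). Lysed, then HTRF anti-pH2AX(S139)-cryptate/anti-H2AX-d2 detection after 24 hr at room temperature; emissions 665 and 620 nm.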

Test [10] can be described thus: qHTS assay to identify small molecule agonists of the hypoxia (HIF-1) signaling pathway (AID 1224846; active = well fitted activation curve with a large enough effect in the signal ratio in the repeat runs, not every such curve was filed as active; the % refers to the signal ratio). A digest of the protocol:
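Hypoxia-pathway activation was scored as increased beta-lactamase from an HRE-controlled reporter in ME-180 cells; plated at 2,000 cells per well with 0.5% dialyzed FBS, they were exposed 17 hrs to compounds and then given CCF4-AM.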

A short description of test [11]: qHTS assay to identify small molecule agonists of H2AX - cell viability counter screen (AID 1224847; calls by dose curve; note: top concentration of the series differs between compounds; nearly all actives have a fitted effect of over 30% in size). A digest of the protocol:
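Cells plated first: CHO-K1, 1000 per well in 10% FBS medium, incubated overnight at 37C. Then 15-point compound titration added (final DMSO 0.76%) for 3 hr. Finally CellTiter-Glo added and luminescence read.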

The nature of test [12]: qHTS RealTime-Glo MT Cell Viability Assay in HepG2 cells - 24 hour (AID 1224867). Note: nearly all actives have a fitted effect of over 50% in size. The method in brief: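 qHTS, HepG2, 600 cells/well, RealTime-Glo (NanoLuc + prosubstrate) added with cells; 5 h preincubation; DMSO compound addition; 37 C; luminescence at 0/8/16/24/32/40 h.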
Test [13] in a line: qHTS RealTime-Glo MT Cell Viability Assay in HEK293 cells - 32 hour (AID 1224868). Note: top concentration of the series differs between compounds; nearly all actives have a fitted effect of over 50% in size. The method in brief:
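Assay medium contained NanoLuc luciferase plus cell-permeant prosubstrate, added with HEK293 cells at 600 cells/well. After 5 h at 37 C/5% CO2 compounds were added; plates stayed at 37 C for 40 h with serial luminescence reads.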

Test [14] in a line: A CellTox Green Cytotoxicity Assay to monitor cytotoxicity in HEK293 cells - 0 hour (AID 1224869). Note: nearly all actives have a fitted effect of over 50% in size. A digest of the protocol:
(§1)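 Seeding of HEK293 cells together with cytotoxicity dye preceded a 5 h incubation at 37 C/5% CO2. Test compounds in DMSO were then added and fluorescence monitored across 40 h.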

Test [15] in a line: qHTS RealTime-Glo MT Cell Viability Assay in HepG2 cells - 40 hour (AID 1224870). Note: nearly all actives have a fitted effect of over 50% in size. The method in brief:
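HepG2 cells mixed with RealTime-Glo MT reagents (NanoLuc plus cell-permeant prosubstrate) were seeded at 600 cells/well, incubated 5 h at 37 C/5% CO2, then pinned with compounds in DMSO; nonlytic luminescence tracked viability during 40 h treatment.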

The nature of test [16]: A CellTox Green Cytotoxicity Assay to monitor cytotoxicity in HEK293 cells - 40 hour (AID 1224871). Note: nearly all actives have a fitted effect of over 45% in size. The method in brief:
as §1

The nature of test [17]: qHTS assay to identify small molecule antagonists of the estrogen related receptor signaling pathway with the pleiotropic PPARgamma coactivator (PGC) from Tox21 10K library (AID 1224841; call rule not given here; note: potency is the fitted concentration of half-maximal effect). The method in brief: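 Each well held 2,000 PGC/ERR cells, pre-incubated six hours (37 C, 5% CO2). Test substances in DMSO were added by pin tool and left for 18 h at 37 C before luciferase detection by One-Glo.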

A short description of test [18]: qHTS assay to identify small molecule agonists of the estrogen related receptor signaling pathway with the pleiotropic PPARgamma coactivator (PGC) from Tox21 10K library (AID 1224842). Note: nearly all actives have a fitted effect of over 15% in size. The method in brief: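 PGC/ERR reporter cells (NTP line) were seeded 2,000 per well, rested 6 h at 37 C/5% CO2, then pin-dosed with compounds in DMSO for 18 h at 37 C; luciferase read by One-Glo luminescence after 30 min at room temperature.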

A short description of test [19]: qHTS assay to identify small molecule antagonists of the estrogen related receptor (ERR) signaling pathway from Tox21 library (AID 1224848). Note: nearly all actives have a fitted effect of over 50% in size. Note: potency is the fitted concentration of half-maximal effect. The method in brief:
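Cells: ERR line, 2,000/well; 6 h preincubation 37 C/5% CO2. Cpd in DMSO via pin tool; 18 h, 37 C. ONE-Glo, 30 min RT, luminescence.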

The nature of test [20]: qHTS assay to identify small molecule agonists of the estrogen related receptor (ERR) signaling pathway from Tox21 library (AID 1224849; calls by dose curve; note: nearly all actives have a fitted effect of over 15% in size). The conditions noted are these: ERR reporter cell line, ONE-Glo luciferase, 18 h. A digest of the protocol:
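Six hours post-seeding at 37 C/5% CO2, ERR cells receive DMSO-solubilised compounds; after 18 h at 37 C, ONE-Glo reagent is applied and luminescence recorded.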
% is set by controls: 0 for no effect and ±100 for the full control effect.

Nuclear receptor subfamily 1 group I member 3 (Homo sapiens), sequence (Q14994 whole entry, looked up): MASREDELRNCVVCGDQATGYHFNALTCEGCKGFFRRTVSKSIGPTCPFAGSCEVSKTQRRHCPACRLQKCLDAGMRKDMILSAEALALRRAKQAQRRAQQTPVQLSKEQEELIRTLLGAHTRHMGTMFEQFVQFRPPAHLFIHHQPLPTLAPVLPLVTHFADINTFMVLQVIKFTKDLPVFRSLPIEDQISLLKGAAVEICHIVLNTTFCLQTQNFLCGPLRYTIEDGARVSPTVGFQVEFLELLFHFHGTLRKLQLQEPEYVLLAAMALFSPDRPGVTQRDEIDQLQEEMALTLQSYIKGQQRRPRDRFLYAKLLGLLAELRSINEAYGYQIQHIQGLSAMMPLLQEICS
Thyrotropin receptor (Homo sapiens), sequence (P16473 whole entry, looked up): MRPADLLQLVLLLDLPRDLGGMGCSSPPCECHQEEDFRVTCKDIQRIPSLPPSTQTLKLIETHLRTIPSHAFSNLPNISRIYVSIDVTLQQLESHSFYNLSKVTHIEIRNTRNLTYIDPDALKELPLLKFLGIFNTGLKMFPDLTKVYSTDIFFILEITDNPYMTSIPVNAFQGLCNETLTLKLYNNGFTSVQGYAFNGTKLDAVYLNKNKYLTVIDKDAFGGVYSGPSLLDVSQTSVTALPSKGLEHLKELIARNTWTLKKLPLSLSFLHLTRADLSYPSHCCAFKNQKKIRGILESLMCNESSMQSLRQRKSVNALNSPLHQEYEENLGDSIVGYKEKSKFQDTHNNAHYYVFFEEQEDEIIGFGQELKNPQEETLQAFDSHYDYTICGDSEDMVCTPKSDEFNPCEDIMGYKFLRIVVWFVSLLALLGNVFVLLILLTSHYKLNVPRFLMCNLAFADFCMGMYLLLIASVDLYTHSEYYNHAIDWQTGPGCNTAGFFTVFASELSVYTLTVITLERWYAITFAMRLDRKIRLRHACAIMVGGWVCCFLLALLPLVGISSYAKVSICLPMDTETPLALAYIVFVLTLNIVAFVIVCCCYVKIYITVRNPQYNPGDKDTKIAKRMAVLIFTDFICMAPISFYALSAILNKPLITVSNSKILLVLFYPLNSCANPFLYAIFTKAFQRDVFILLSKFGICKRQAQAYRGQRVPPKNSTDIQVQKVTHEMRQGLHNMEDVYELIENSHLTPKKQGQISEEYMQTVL
Luciferin 4-monooxygenase (Photinus pyralis), sequence (P08659 whole entry, looked up): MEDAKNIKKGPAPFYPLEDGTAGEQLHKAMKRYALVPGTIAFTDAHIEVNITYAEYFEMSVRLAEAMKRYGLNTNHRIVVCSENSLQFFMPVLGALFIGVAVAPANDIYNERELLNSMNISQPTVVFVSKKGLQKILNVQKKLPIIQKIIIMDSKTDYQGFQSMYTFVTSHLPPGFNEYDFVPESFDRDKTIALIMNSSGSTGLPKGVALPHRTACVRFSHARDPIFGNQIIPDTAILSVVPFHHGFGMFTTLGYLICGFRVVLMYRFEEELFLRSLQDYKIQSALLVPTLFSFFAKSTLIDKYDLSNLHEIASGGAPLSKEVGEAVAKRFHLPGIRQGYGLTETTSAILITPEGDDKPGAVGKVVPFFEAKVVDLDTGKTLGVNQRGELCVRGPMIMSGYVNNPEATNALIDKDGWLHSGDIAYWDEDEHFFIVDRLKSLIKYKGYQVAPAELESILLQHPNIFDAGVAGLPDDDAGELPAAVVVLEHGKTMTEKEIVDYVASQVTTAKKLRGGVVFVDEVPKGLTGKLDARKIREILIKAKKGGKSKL

Take `C=C[C@@]1(C)CC(=O)[C@]2(O)[C@@]3(C)[C@@H](O)CCC(C)(C)[C@@H]3[C@H](O)[C@H](OC(C)=O)[C@@]2(C)O1`: the Potency entry in test [1], in test [2], in test [3], in [5], in [6] and in test [9] was “inactive” in each case. Moreover, the Potency result in test [11], in test [12], in test [13], in test [14], in [15] and in test [16] was “inactive” in each case. Moreover, the Potency in test [4] was 27.3 µM (active) and inactive; in test [7] it was 17.2 nM (active) and 18.8 nM (active); in [8], 38.9 µM (active). In test [10], the call was inactive.
`C=C1C[C@H]2[C@@H]3C=C(C)C4=CC(=O)CC[C@]4(C)[C@H]3CC[C@]2(C)[C@@]1(OC(C)=O)C(C)=O`: the Potency result in test [1], in test [2], in [3], in test [4], in test [5] and in test [6] was “inactive” each time. The Potency result in [18], in test [8], in test [9], in test [11], in test [12] and in test [14] was “inactive” throughout. Besides, the Potency entry in test [15] and in [16] was “inactive” throughout. The Potency was 31.3 µM (active) in test [17]; 24.8 µM (active) and 21.1 µM (active) in test [19]. In addition, the call in test [10] was inactive. Further, in [20] (at 42.5 µM (top of the series)), the activity change, positive = activation was -56.4% (inactive) and -29.1% (inactive).
For `C1COCCN1`, the Potency entry in test [1], in test [2], in [3], in [4], in test [5] and in [6] was “inactive” throughout. In addition, the Potency result in test [7], in [8], in test [9], in test [11], in test [12] and in test [13] was “inactive” throughout. Also, the Potency entry in [14], in test [15] and in test [16] was “inactive” throughout. Besides, in [10], the result was inactive.
Turning to `O=S1(=O)CCCO1`, the Potency result in test [1], in test [2], in test [3], in test [4], in [5] and in test [6] was “inactive” in each case. Moreover, the Potency result in [7], in test [8], in test [9], in test [11], in test [12] and in test [13] was “inactive” each time. The Potency entry in [14] and in test [16] was “inactive” throughout. In test [10], the compound was called inactive.
In the case of `COC(=O)CC(=O)OC`, the Potency entry in test [1], in [2], in test [3], in test [4], in test [5] and in [6] was “inactive” each time. The Potency result in test [7], in [8], in [9], in [11], in test [12] and in test [13] was “inactive” in each case. The Potency result in test [14] and in test [16] was “inactive” each time. Besides, in test [10], the outcome was inactive.
In the case of `O=C(O)c1ccc(O)cc1`, the Potency entry in test [1], in test [2], in [3], in test [4], in [5] and in [6] was “inactive” throughout. In addition, the Potency result in [17], in [18], in test [7], in test [8], in test [9] and in [19] was “inactive” each time. In addition, the Potency entry in test [12], in [13], in test [14], in [15] and in test [16] was “inactive” each time. Further, the compound was called inactive in test [10]. The activity change, positive = activation in test [20] (at 92.4 µM (top of the series)) is 9.49% (inactive).
Take `Nc1cc([N+](=O)[O-])ccc1C(=O)O`: the Potency in [1] is 64.6 µM (active) and 35.6 µM (active). Also, the Potency entry in test [2], in test [3], in [4], in test [5], in test [6] and in test [7] was “inactive” throughout. Besides, the Potency entry in [8], in [9], in [11], in [12], in test [13] and in test [14] was “inactive” each time. The Potency result in [15] and in test [16] was “inactive” throughout. In addition, the compound was called inactive in test [10].
